Sampled rows, rich in hits. Any-hit rate of the full collection: about 8%.
LASV entry inh: qHTS for Inhibitors of binding or entry into cells for Lassa Virus; Potency, µM (highest dose often 37.9 µM), hits mostly inhibitors; Lassa virus pseudotype entry inhibition, cell reporter; actives 1.2% (n = 300,000); calls by dose curve; tested in HEK293 cells; further: nearly all actives have a fitted effect of over 50% in size
HCV inhibitor: qHTS Assay for Inhibitors of Hepatitis C Virus (HCV). AID 651820, 2012. Huh7.5.1 HCVcc-Cre infection, luciferase reporter, 44 h. actives 3.4% (n = 340,000). Potency, µM (highest dose often 41.8 µM), usual class: inhibitors; active means well fitted inhibition curve with a large enough effect; inconclusive means small, poorly fitted or top-dose-only effect, or another doubt; inactive means no such curve, though single readings can be large or run the other way
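Cells (1,000/well) were plated 4 h before compound, then infected with HCVcc-Cre virus (~0.5 moi). After 44 h further culture, infection was read as luciferase luminescence following a 15 min substrate incubation at room temperature.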
SARS PLpro yeast: qHTS of Yeast-based Assay for SARS-CoV PLP. S. cerevisiae expressing SARS-CoV PLpro, growth rescue. Potency, µM (top dose mostly 32.9 µM), usual class: activators. actives 0.19% (n = 330,000); calls by dose curve; further: nearly all actives have a fitted effect of over 55% in size
FMDV inh: High Throughput Screening for Foot and Mouth Disease Virus Antivirals | FMDV antiviral cell-based qHTS | Potency, µM (highest dose often 57.9 µM), actives largely listed as inhibitors | actives 1.2% (n = 410,000) | AID 1159524, 2015; calls by dose curve; tested in HEK293T cells; further: read-out not given here; nearly all actives have a fitted effect of over 45% in size
HCMV antiviral: qHTS Assay for inhibitors of the human cytomegalovirus (HCMV) | actives 4.5% (n = 410,000) | HFF cells, HCMV-luciferase reporter, 72 h; stronger effect = lower value | activity change, negative = inhibition, % at 57.5 µM | AID 1259415, 2018; in the data active means activity change below about -60%; inconclusive means no clear call, values can overlap the other calls; inactive means above about -39%
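Cell-based, HFFs, 1000 cells/well, 16 h 37C; cpds in DMSO + HCMV-luc, MOI 1 PFU/cell; 72 h 37C; OneGlo luminescence after 5 min RT; norm. to buffer vs Salinomycin 10uM.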
MARV entry inh: qHTS for inhibitors of binding or entry into cells for Marburg Virus | Marburg virus pseudotyped entry inhibition, cell reporter | Potency, µM (series often up to 37.8 µM), usual class: inhibitors | actives 1.8% (n = 300,000); calls by dose curve; tested in HEK293 cells
Numbers stand for hits.

Results for O=C(/C=C/c1ccco1)NCCc1ccc(F)cc1 ?
LASV entry inh: inactive; HCV inhibitor: inactive; SARS PLpro yeast: inactive; FMDV inh: inactive; HCMV antiviral: -77.7; MARV entry inh: inactive

How did CCOC(=O)c1cc(-c2ccccc2)n(-c2cccc(C(=O)Nc3cccc(F)c3)c2)c1C do in these assays?
LASV entry inh: inactive; FMDV inh: inactive; HCMV antiviral: active

How did CC(=O)Oc1c(/C=C(\C#N)C(N)=O)[nH]c2ccccc12 do in these assays?
LASV entry inh: 16µM; HCV inhibitor: inconclusive; SARS PLpro yeast: inactive; FMDV inh: inactive; HCMV antiviral: inactive; MARV entry inh: inconclusive

Results for CC1CCc2nc3ncn(Cc4cccc(F)c4)c(=O)c3cc2C1 (stereo unspecified) ?
LASV entry inh: inactive; FMDV inh: inactive; HCMV antiviral: inactive

Results for CC(C)C[C@@H](CO)N1CCN(CC(C)C)CCC1=O ?
HCV inhibitor: inactive; SARS PLpro yeast: inactive; FMDV inh: inactive; HCMV antiviral: inactive

How did O=C(c1ccco1)N1CCN(C(=O)N2c3ccccc3Sc3ccccc32)CC1 do in these assays?
LASV entry inh: inconclusive; HCV inhibitor: inconclusive; SARS PLpro yeast: inactive; HCMV antiviral: inconclusive; MARV entry inh: inconclusive

Results for COc1ccc(OC)c(NS(=O)(=O)c2ccc(NC(=O)c3ccc(NS(C)(=O)=O)cc3)cc2)c1 ?
LASV entry inh: inactive; HCV inhibitor: inconclusive; SARS PLpro yeast: inactive; FMDV inh: inactive; HCMV antiviral: -82.7; MARV entry inh: inconclusive

How did O=C(NC1CC1)c1cc(-c2ccc(Br)cc2)nc2ccccc12 do in these assays?
HCV inhibitor: inactive; SARS PLpro yeast: inactive; FMDV inh: inactive; HCMV antiviral: inactive

What do the screens show for `Cc1cc(C)c[n+](CC(=O)c2ccc(NC(=O)c3ccccc3)cc2)c1`?
LASV entry inh: inactive; HCV inhibitor: inactive; SARS PLpro yeast: inactive; FMDV inh: inactive; HCMV antiviral: inactive; MARV entry inh: inactive

What do the screens show for `Cc1ccc(NC(=O)CN2C(=O)c3cccnc3Oc3ccc(Cl)cc32)cc1`?
LASV entry inh: inconclusive; FMDV inh: inactive; HCMV antiviral: inactive

Results for CCOC(=O)N1CCN(C(=O)C2CC(c3cc(OC)ccc3OC)=NO2)CC1 (stereo unspecified) ?
LASV entry inh: inactive; HCV inhibitor: inactive; SARS PLpro yeast: inactive; FMDV inh: inactive; HCMV antiviral: inactive; MARV entry inh: inactive

Results for Cc1cc(OCCn2c(CCNC(=O)C3CCCCC3)nc3ccccc32)ccc1Cl ?
LASV entry inh: inactive; FMDV inh: inactive; HCMV antiviral: inactive; MARV entry inh: inactive

Results for COc1cccc(-c2cc3nc(NCCN4CCCC4)n(C)c(=O)c3s2)c1 ?
FMDV inh: inactive; HCMV antiviral: inactive

How did Clc1cccc(Cc2c(-c3ccco3)nc3ccc(Br)cn23)c1 do in these assays?
FMDV inh: 25.1µM; HCMV antiviral: inactive

What do the screens show for `Cc1cccc(CN2C(=O)NC(c3ccccc3)(c3ccccc3)C2=O)c1`?
LASV entry inh: inconclusive; HCV inhibitor: inactive; SARS PLpro yeast: inactive; FMDV inh: inactive; HCMV antiviral: -69.4; MARV entry inh: inconclusive

How did C=CCOc1ccc(Br)cc1/C=N/O do in these assays?
LASV entry inh: inactive; HCV inhibitor: 11µM; SARS PLpro yeast: inactive; FMDV inh: inactive; HCMV antiviral: inactive; MARV entry inh: inactive

How did COc1ccc(-c2noc(CCCC(=O)Nc3ccc(C(N)=O)cc3)n2)cc1 do in these assays?
LASV entry inh: inconclusive; HCV inhibitor: inactive; SARS PLpro yeast: inactive; FMDV inh: inconclusive; HCMV antiviral: -90; MARV entry inh: inconclusive

Results for CCc1ccc(-n2c(=O)c3cccnc3n2CC(=O)NCc2ccccc2)cc1 ?
LASV entry inh: inactive; FMDV inh: inactive; HCMV antiviral: inactive

Results for Cc1ccc2c(c1)nnn2C1CCN(CC(=O)N(c2ccccc2)c2ccccc2)CC1 ?
HCV inhibitor: inconclusive; SARS PLpro yeast: inactive; FMDV inh: inactive; HCMV antiviral: -70

How did O=P(N1CCCCCC1)(N1CCCCCC1)N1CC1 do in these assays?
LASV entry inh: inactive; HCV inhibitor: inactive; FMDV inh: inactive; HCMV antiviral: inactive; MARV entry inh: inconclusive

Results for COc1ccc(/C=C2\SC(=S)N(NC(=O)c3ccncc3)C2=O)cc1OC ?
SARS PLpro yeast: inactive

What do the screens show for `CCOC(=O)c1c(C)oc2c1c(C(c1ccncc1)N1CCOCC1)c(O)c1ccccc12` (stereo unspecified)?
LASV entry inh: inconclusive; HCV inhibitor: 12.6µM; SARS PLpro yeast: inactive; FMDV inh: inactive; HCMV antiviral: inactive; MARV entry inh: inconclusive
